# Screening data from PubChem BioAssay.
# The sample as a whole holds a higher share of hits than the screen did.
# TbPYK inhibitor – inhibitors of Trypanosoma brucei pyruvate kinase; TbPYK enzyme, Kinase-Glo Plus ATP luminescence, 45 min; Potency, µM (series often up to 76.8 µM), for inactives: top-dose activity, negative = inhibition, usual class: inhibitors; 410,000 tested, 0.12% active; also: potency is read from the fitted curve at half-maximal effect; % is scaled to controls: 0 for no effect and ±100 for the full control effect; nearly all actives have a fitted effect of over 50% in size
#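 ADP (130 uM final) triggers the TbPYK reaction after compound addition; incubation is 45 min at room temperature. Kinase-Glo Plus is then added and luminescence imaged. Normalized data are fitted to concentration-effect curves.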
# Sm TGR inh – blocks Schistosoma mansoni thioredoxin glutathione reductase. Q962Y6. purified TGR, DTNB reduction, TNB absorbance 405 nm. Potency, µM (titrated, usually from 114 µM), for inactives: top-dose activity change, negative = inhibition, hits mostly inhibitors. 360,000 tested, 3% active; also: potency is read from the fitted curve at half-maximal effect; % is scaled to controls: 0 for no effect and ±100 for the full control effect; nearly all actives have a fitted effect of over 60% in size
#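 First, TGR (20 nM dispensed) and NADPH were mixed with compound. Second, a 15 min room-temperature incubation followed. Third, further NADPH and then DTNB were added to start the reaction. Finally, TNB absorbance was monitored kinetically.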
# Cycloheximide cs – affects cycloheximide protein synthesis inhibition readout, counter-screen; cell reporter, cycloheximide protein synthesis inhibition counterscreen; max response, %; 300,000 tested, 12% active; AID 2314; in the data active = max response mostly above about 13%, no sharp cut-off; inactive = mostly below about 14%; also: read at 38.3 µM for the half of the compounds with a filed dose; 0% is about no effect
# LmPK inh – blocks Leishmania mexicana pyruvate kinase activity; purified LmPK, Kinase-Glo ATP luminescence, 1 h; AID 1721; Q27686; 290,000 tested, 0.37% active; Potency, µM (titrated, usually from 57.5 µM), for the others: at the highest dose activity change, negative = inhibition, hits mostly inhibitors; also: potency is read from the fitted curve at half-maximal effect; % is scaled to controls: 0 for no effect and ±100 for the full control effect
# Target sequence (Q27686 whole entry, looked up): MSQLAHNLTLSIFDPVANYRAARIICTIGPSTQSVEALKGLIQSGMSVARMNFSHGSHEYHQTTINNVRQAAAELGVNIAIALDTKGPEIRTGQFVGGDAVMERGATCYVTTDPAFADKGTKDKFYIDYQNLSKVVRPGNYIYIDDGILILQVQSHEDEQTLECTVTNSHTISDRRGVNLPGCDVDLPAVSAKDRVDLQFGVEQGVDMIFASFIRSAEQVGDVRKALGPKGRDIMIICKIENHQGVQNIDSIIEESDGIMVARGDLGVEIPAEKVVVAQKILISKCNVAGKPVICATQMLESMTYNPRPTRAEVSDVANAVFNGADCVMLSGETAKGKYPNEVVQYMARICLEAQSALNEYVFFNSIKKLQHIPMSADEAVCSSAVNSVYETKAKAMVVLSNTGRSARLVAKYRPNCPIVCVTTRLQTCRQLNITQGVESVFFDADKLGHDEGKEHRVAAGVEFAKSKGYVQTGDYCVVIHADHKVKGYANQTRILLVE
#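 Kinase-Glo luminescence read after 1 h RT reaction of 0.1 nM LmPK with 0.5 mM PEP and 0.1 mM ADP. Activity scaled between uninhibited and enzyme-free controls.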
# FBPA Giardia inh – Giardia lamblia aldolase inhibition; A8B2U2; purified Giardia FBPA; Potency, µM (series often up to 59.6 µM), for inactives: at the highest dose activity, negative = inhibition, hits mostly inhibitors; 290,000 tested, 0.71% active; also: potency is read from the fitted curve at half-maximal effect; % is scaled to controls: 0 for no effect and ±100 for the full control effect; nearly all actives have a fitted effect of over 55% in size
#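 Giardia FBPA (40 nM reagent) was preincubated 10 min at RT with compound (up to 57.5 uM final), then substrate plus GAPDH/TPI/NAD/arsenate coupling system with diaphorase/resazurin was added; resorufin fluorescence (525/598 nm) was read after 20 min.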
# Shiga toxin inh – inhibitors of Shiga toxin in Vero cells; 290,000 tested, 9.2% active; AID 2315; Vero cells, Shiga toxin protein synthesis inhibition reporter; inhibition, % at 38.7 µM; in the data active = inhibition mostly above about 28%, no sharp cut-off; inactive = mostly below about 43%; also: 0% is about no effect
# Active calls of the source: *; ? = inconclusive; · = not tested or not shown; + = active, no number; [ ] = remark or other dose. Unless noted, calls follow the shape of the dose curve; as a rule, active = well fitted curve in the direction sought with a large enough effect; inconclusive = small, poorly fitted or top-dose-only effect, or another doubt; inactive = no such curve, though single readings can be large; an effect the other way counts as inactive or inconclusive.
SMILES,TbPYK inhibitor,Sm TGR inh,Cycloheximide cs,LmPK inh,FBPA Giardia inh,Shiga toxin inh
Cc1ccc(C(=O)N/N=C/c2ccc(-c3cccc(Cl)c3)o2)cn1,2%,7%,1,6%,0%,3
Cc1cc(O)c(C(c2ccc(F)cc2)N2CCN(c3ccccc3)CC2)c(=O)n1Cc1ccco1 (configuration not stated),-9%,10µM*,·,·,·,·
COc1cccc(CC(=O)N2CCc3nc(-c4ccc(OC)cc4C)c4c(c3C2)CO[C@@H](c2ccccc2)C4)c1,·,·,·,-1%[11.5 µM],4%[12.9 µM],·
CCOC(=O)C1(Cc2ccccc2C)CCCN(C(=O)CN2CCCCC2=O)C1 (configuration not stated),0%,-6%,7,-3%,0%,29
COc1ccc(C)cc1NC(=O)NCc1cccn1Cc1ccccc1,-13%,3%,·,·,·,·
O=C(COCCOCCOCC(=O)Nc1c(I)cc(I)c(C(=O)O)c1I)Nc1c(I)cc(I)c(C(=O)O)c1I,5%,·,·,·,·,·
CCOC(=O)c1[nH]c(C)c(/C(O)=C2\C(=O)C(=O)N(CCN3CCOCC3)C2c2ccco2)c1C (configuration not stated),-6%,·,1,0%,-20%,-9
CCN(CC)CCOc1ccc(Cc2ccccc2)cc1,3%,·,·,·,3%,·
Cc1ccc(NC(=O)c2csc(-c3ccccc3)c2C)cc1,-5%,-3%,54*,-15%,2%,199*
O=C(N/N=C\c1ccco1)Nc1cccc(Cl)c1,5%,2%,80*,-3%,-7%,142*
Cn1c(-c2nonc2NC(=O)c2ccc(C(C)(C)C)cc2)nc2ccccc21,·,10%,1,-5%,16%,-3
CC(=O)c1ccc(NC(=O)c2ccn[nH]2)cc1,-26%,3%,35*,?,10%,65*
Cc1nc2ccccc2c(=O)n1/N=C/c1ccc([N+](=O)[O-])o1,·,14µM*,34*,6%,?,56*
Cc1ccc(/C=c2\sc3n(c2=O)CN(c2cccc(Br)c2)CN=3)o1,-5%,25µM*,-3,3%,-27%,-3
CCn1c(SCC(=O)Nc2ccc3c(c2)OCCO3)nnc1-c1ccco1,5%,0%,2,8%,-21%,6
C#CCNC(=O)C1=C[C@H](c2ccc3c(c2)OCO3)C[C@H](OCCCCO)O1,-3%,·,·,·,·,·
O=C(c1cccc([N+](=O)[O-])c1)N1CCOCC1,2%,-18%,-2,0%,5%,1
C=CCOC(=O)C(=O)/C=C/c1ccc2c(c1)Cc1ccccc1-2,-3%,-14%,14*,-2%,-6%,25
c1ccc(Sc2cnc3ccccc3n2)cc1,3%,-2%,64*,-7%,-5%,108*
CSc1cccc(NC(=S)N2CCC(N(C)C3CCCCCC3)CC2)c1,4%,50µM*,-4,0%,0%,2
O=C1NC(=O)C(=Cc2ccc(-c3cc(Cl)ccc3[N+](=O)[O-])o2)C(=O)N1,18µM*,32µM*,-1,-3%,-21%,-3
CCOC(=O)C1CCN(C(=O)c2ccccc2)C(CC)C1=O (configuration not stated),1%,·,·,·,·,·
C/C=C1\NC(=O)[C@H](CC(N)=O)N(C)C(=O)C([C@@H](C)O)NC(=O)C(CCCc2ccc(OC)cc2)NC(=O)[C@H](C(C)C)NC(=O)/C(=C\C)NC(=O)[C@H](O)[C@@H](C[C@@H](O)CCCCCCC)NC(=O)[C@H](C)NC(=O)CN(C)C(=O)[C@H](CCC(N)=O)NC1=O (some centres not stated),-5%,·,·,·,·,·
CCN1CCN(C(=O)c2cc3cc4cc(OC)ccc4nc3s2)CC1,-4%,4%,12*,-16%,-3%,25*
CN(C)c1ncc2nc(-c3ccccc3)c(=O)n(CCc3ccccc3)c2n1,·,·,·,·,0%,·
SMILES,TbPYK inhibitor,Sm TGR inh,Cycloheximide cs,LmPK inh,FBPA Giardia inh,Shiga toxin inh
CCC1CN(C(=O)N2CCC(C(=O)NCc3cccs3)CC2)c2ccccc2O1 (configuration not stated),-6%,-10%,·,·,·,·
CC(=O)NS(=O)(=O)c1ccc(N=NN2CCCCC2)cc1,-3%,1%,-2,-1%,8%,-7
CC1(C)CC(=O)c2cc(NC(=O)c3ccc(F)cc3)c(=O)oc2C1,7%,-1%,2,1%,3%,-4
CC(=O)n1c(=O)c2ccccc2c(=O)n1-c1ccccc1,-3%,32µM*,2,-1%,-20%,-3
COc1cc(NC(=O)c2c(F)cccc2F)nc(OC)n1,-2%,2%,33*,-4%,·,98*
CCOC(=O)c1[nH]c(C)c(C(=O)Nc2ccc3c(c2)OCCO3)c1C,-7%,7%,48*,0%,-17%,52*
CCOc1ccc(CCNC(=O)c2ccc(CS(=O)Cc3ccccc3Cl)o2)cc1 (configuration not stated),5%,-27%,16*,1%,7%,35
Cc1cc(C(=O)CSc2nn(-c3ccccc3)c(=S)s2)c(C)n1Cc1ccco1,-2%,-23%,12,-4%,-2%,13
COc1cccc(/C=N/Nc2ccccc2C(=O)O)c1O,-16%,-9%,47*,1%,5%,64*
CC1=CC(c2ccc(Cl)cc2)n2nc(NC(=O)CCC(=O)O)nc2N1 (configuration not stated),-18%,10µM*,-1,0%,-17%,-3
O=C(NCc1ccccc1Cl)C1CCCN(C(=O)c2cnn(-c3ccccc3)c2-n2cccc2)C1 (configuration not stated),-6%,-10%,·,·,·,·
Cc1cc(C)n2cc(CSc3ccc(Br)cc3)nc2n1,5%,?,26*,6%,-7%,31*
N/C(=N\OC(=O)c1cc(-c2ccccc2)nc2ccccc12)c1ccc(Cl)cc1,-4%,-13%,-3,1%,3%,-8
O=c1c2ccccc2sn1-c1ccc(S(=O)(=O)N2CCCC2)cc1,6.3µM*,?,7,9%,-23%,8
CCOC(=O)Cn1nnc(-c2ccc(SC)cc2)n1,-3%,3%,47*,-2%,3%,67*
Cc1ccc(NC(=O)CCCc2ccccc2)c([N+](=O)[O-])c1,0%,13%,32*,-4%,16%,35*
CNc1oc(-c2ccccc2F)nc1S(=O)(=O)c1ccc(C)cc1,-7%,14µM*,5,0%,·,-8
N#CCc1ccc(NC(=O)c2ccc(S(=O)(=O)N3CCOCC3)cc2)cc1,-5%,?,-2,-3%,·,-3
CC(C)Oc1cccc(-c2cc(C(=O)N3CCN(S(C)(=O)=O)CC3)c3ccccc3n2)c1,-1%,-13%,37*,-3%,-18%,57
COC(=O)c1cccc(Cn2c(Cl)c(/C=N/Nc3ccccc3C)sc2=O)c1,-8%,7.9µM*,-4,5%,-2%,-6
COc1ccc(NS(=O)(=O)c2ccc(C)c(NC(=O)CNC(=O)c3ccco3)c2)cc1,1%,1%,·,·,·,·
CCOC(=O)c1ccccc1NC(=O)C1CC(=O)N(C(C)(C)C)C1 (configuration not stated),-1%,-14%,-1,11%,-2%,·
